PubChem BioAssay (NCI)
Compounds without any hit were thinned out: in the full panel of roughly 83,000, 20% have a hit.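 For each line, cells grew in 96-well plates with the test compound present at a single concentration for 48 hours.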 A number with no mark means an inactive call. Active and inactive are the calls of the source. Rule for the calls: active = growth percent below 10; inactive = the rest.

Key:
Assay in all cases: NCI-60 one-dose screen, 48 h (100 = growth as untreated, 0 = no growth, -100 = all killed)
Conditions in all cases: 10 µM unless noted
SK-MEL-2 melanoma = test system: SK-MEL-2 melanoma
SN12C renal = test system: SN12C renal
UO-31 renal = test system: UO-31 renal
TK-10 renal = test system: TK-10 renal
ACHN renal = test system: ACHN renal
CAKI-1 renal = test system: CAKI-1 renal
CCRF-CEM leukemia = test system: CCRF-CEM leukemia
MOLT-4 leukemia = test system: MOLT-4 leukemia
EKVX NSCLC = test system: EKVX NSCLC
A498 renal = test system: A498 renal

| Compound | growth (SK-MEL-2 melanoma) [%] | growth (SN12C renal) | growth (UO-31 renal) | growth (TK-10 renal) | growth (ACHN renal) | growth (CAKI-1 renal) | growth (CCRF-CEM leukemia) | growth (MOLT-4 leukemia) | growth (EKVX NSCLC) | growth (A498 renal) |
| --- | --- | --- | --- | --- | --- | --- | --- | --- | --- | --- |
| COc1ccc(-c2nsc3c2NC(=O)CC3c2ccc3c(c2)OCO3)cc1 (stereo not given) | 26.4 | 55.8% | 33.6% | 32.3% | 50.3% | 26.1% | 3.82% (active) | 18.4% | – | – |
| Cc1ccccc1N1C(c2ccccc2)=NNC12C=CC(=O)c1c(O)cccc12 (stereo not given) | – | 62.2% | 57.5% | 116% | 81.7% | 96.9% | 119% | 101% | 79.7% | 76.4% |
| COc1ccc(C2C=C(c3ccc(Cl)cc3)N=C3SC=CN32)cc1 (stereo not given) | 113 | 114% | 88.5% | 118% | – | 101% | 88.2% | 104% | – | 104% |
| NC(=O)Nc1ccc2ncnc(Nc3cccc(O)c3)c2c1 | – | 94.9% | 80.1% | 103% | 103% | 84.8% | 108% | – | 82.6% | 77.4% |
| CC1=NN(c2cccc(S(N)(=O)=O)c2)C(=O)C1 | – | 90.9% | 77.1% | 97.8% | 99.6% | 51% | 79.6% | 99.7% | 91.2% | 88.6% |
| C[C@@H]1C[C@H](N)C[C@H](c2ccncc2NC(=O)c2ccc(F)c(-c3c(F)cccc3F)n2)C1 | – | 58.2% | 25.3% | 67.6% | 60.5% | 27.7% | – | 9.29% (active) | 74.9% | 35.9% |
| O=[N+]([O-])c1cccc([I+]c2ccccc2)c1 | 76.1 | 52.4% | 43.6% | 67.5% | – | 46% | 15.8% | 12.6% | – | 40.5% |
| CS(=O)(=O)Nc1cc(-c2cc3ncc(C#N)c(Nc4ccc(Oc5ccccc5)c(Cl)c4)c3s2)cnc1Cl | – | 45.7% | 22.6% | 45.4% | 39.2% | 19.4% | 38.3% | 36.9% | 58.1% | -15.2% (active) |
| CCc1ccc2c(c1)N(CCO)C1=C(C(=O)OC1)C2c1cccc(Br)c1 (stereo not given) | – | 53.5% | 34% | 45.4% | 47.4% | 26.1% | 11.9% | 19.3% | 47.4% | 2.81% (active) |
| O=C1OCC2=C1C(c1ccc(Cl)c(Cl)c1)c1cc3c(cc1N2CCO)CCC3 (stereo not given) | – | 31.4% | 26.3% | 50.7% | 32.8% | 35.7% | 10.6% | 18.9% | 40.2% | -0.897% (active) |
| O=c1c2sc3ncc(Cl)cc3c2nnn1-c1cccc(Cl)c1 | 92.9 | 74.3% | 48.5% | 93% | – | 67.4% | – | 90.2% | – | 63.1% |
| COc1ccc2c(c1)N(CCO)C1=C(C(=O)OC1)C2c1cccc(Br)c1 (stereo not given) | – | 27.3% | 32.3% | 60% | 28.4% | 8.86% (active) | 11.7% | 13.9% | 37.4% | -1.77% (active) |
| O=C1OCC2=C1C(c1cccc(Br)c1)c1cc3c(cc1N2CCO)OCCO3 (stereo not given) | – | 26.7% | 18.1% | 62.7% | 33.8% | 15% | 9.31% (active) | 20.5% | 44.1% | -11% (active) |
| O=C(Cc1ccc(Nc2ccnc(C(F)(F)F)c2)cc1)N/N=C/c1ccccc1O | – | 36.1% | 0.112% (active) | 22.7% | 4.09% (active) | 32.3% | – | 64.4% | 25.7% | 145% |
| COc1cc(Nc2ccnc3ccc(Br)cc23)cc(OC)c1OC | – | 41.5% | 40.2% | 56.8% | 37.6% | 31.9% | 32.8% | 32.1% | 53.4% | -7.03% (active) |
| CCOC(=O)c1sc2nc(-c3cc4ccccc4o3)cc(-c3ccc(Cl)cc3)c2c1N | 83.8 | 82.4% | 87.2% | 145% | 80.9% | – | 84% | 99.3% | – | 98.2% |

| Compound | growth (SK-MEL-2 melanoma) [%] | growth (SN12C renal) | growth (UO-31 renal) | growth (TK-10 renal) | growth (ACHN renal) | growth (CAKI-1 renal) | growth (CCRF-CEM leukemia) | growth (MOLT-4 leukemia) | growth (EKVX NSCLC) | growth (A498 renal) |
| --- | --- | --- | --- | --- | --- | --- | --- | --- | --- | --- |
| ClCc1cccc(CSc2ncnc3c2ncn3Cc2cccc(CCl)c2)c1 | – | 2.77% (active) | 40.6% | 48.4% | 70.1% | 96.4% | 3.41% (active) | 5.6% (active) | 92.9% | 76.2% |
| COc1ccc(C2=CC(c3ccc(OC)cc3Br)N3C=CSC3=N2)cc1 (stereo not given) | 109 | 57.6% | 37.7% | 72% | 71.4% | – | 26.9% | 36.7% | – | 72.2% |
| Brc1ccccc1Cn1c(-c2cncs2)nc2ccccc21 | 95.4 | 85.1% | 44.9% | 82.6% | – | 74.4% | 78% | 77.6% | – | 71.6% |
| COC(=O)C1(C)COP(=O)(NC23CC4CC(CC(C4)C2)C3)OC1 (stereo not given) | – | 113% | 87.2% | 96.7% | 103% | 103% | 98.2% | 109% | 98.4% | 103% |
| CNC(=O)c1ccccc1Sc1ccc2c(/C=C/c3ccccn3)n[nH]c2c1 | – | 27.6% | 17.3% | 54.8% | 31.2% | 30.7% | – | 13.4% | 53.8% | -23.3% (active) |
| Cc1nc2c(-c3cnc(N)nc3)nc(N3CCOCC3)nc2n1C(C)C | – | 12.8% | -12.1% (active) | -33% (active) | 2.76% (active) | 0.604% (active) | – | 6.75% (active) | 9.04% (active) | -39.2% (active) |
| COc1ccc(C(=O)C(C#N)c2cc(OC)c(OC)c(OC)c2)cc1 (stereo not given) | 99.7 | 109% | 96.5% | 94% | 104% | 129% | 102% | – | – | – |
| CC1=NC(c2ccc(Cl)cc2)C2=C(N1)/C(=C/c1ccc(Cl)cc1)CCC2 (stereo not given) | 98.4 | 102% | 78.5% | 129% | – | 94.7% | 78.8% | 74.6% | – | 102% |
| O=c1cc(-c2ccc3c(c2)OCCO3)oc2cc(Cl)ccc12 | – | 26% | -72.2% (active) | -78.2% (active) | -70.1% (active) | 4.01% (active) | 97% | 101% | 28.1% | 8.97% (active) |
| CC(C)NCCCCCNc1cc(O)cc2cccnc12 | – | 59% | 88.4% | 124% | 102% | – | 94.3% | 16% | -8.81% (active) | 79.1% |
| Cc1ccc2nc(CN(CCN(Cc3nc4ccc(C)cc4[nH]3)Cc3nc4ccc(C)cc4[nH]3)Cc3nc4ccc(C)cc4[nH]3)[nH]c2c1 | – | -96.7% (active) | -73.7% (active) | -80.9% (active) | -99.2% (active) | – | -61.7% (active) | – | -97.5% (active) | -94% (active) |
| Cc1ccc(NC(=O)c2nc(S(C)(=O)=O)oc2-c2ccc(F)cc2)cc1Nc1ccc2ncn(C)c(=O)c2c1 | – | 67.7% | 72.5% | 90.8% | 48.4% | – | 16.3% | -5.15% (active) | 72.7% | 130% |
| O=C(O)/C=C(\c1nc2ccc([N+](=O)[O-])cc2[nH]1)c1cc(Cl)ccc1O | – | 13.1% | 17% | 27.4% | 12.5% | – | 0.888% (active) | -4.02% (active) | 17.6% | 7.28% (active) |
| COc1cc(/C=C/c2ccc3c(Br)cc(Br)c(O)c3n2)ccc1O | – | 52.8% | 0.12% (active) | 30.3% | 22% | – | -24.5% (active) | – | 23.1% | -4.9% (active) |
| CC(=O)c1cc(C(=O)c2ccc3c(c2)Sc2ccccc2N3)c2c(C)cccn12 | – | 35.5% | 34.1% | 56.9% | 32.4% | – | 16.3% | 12% | 38.1% | -5.33% (active) |
